# PubChem BioAssay
# For some of these results: Entries with a potency or affinity are not part of this list. Calls of active or inactive are those of the source. Cut-off read from the data, not from the text of the source, unless noted: active = inhibition above about 80%; inactive = the rest.
# Key:
# [1] = molecular target: Calcium-dependent protein kinase 1 (Plasmodium falciparum (isolate 3D7)) (UniProt P62344); assay: PfCDPK1 kinase inhibitors, biochemical, TCAMS library (AID 1159585; cut-off not given, nearly all actives have IC50 up to about 0.98 µM;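 note: inhibitors leave more ATP so luminescence rises with inhibition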); details: recombinant PfCDPK1, Kinase-Glo ATP depletion luminescence
# Calcium-dependent protein kinase 1 (Plasmodium falciparum (isolate 3D7)), sequence (P62344 whole entry, looked up): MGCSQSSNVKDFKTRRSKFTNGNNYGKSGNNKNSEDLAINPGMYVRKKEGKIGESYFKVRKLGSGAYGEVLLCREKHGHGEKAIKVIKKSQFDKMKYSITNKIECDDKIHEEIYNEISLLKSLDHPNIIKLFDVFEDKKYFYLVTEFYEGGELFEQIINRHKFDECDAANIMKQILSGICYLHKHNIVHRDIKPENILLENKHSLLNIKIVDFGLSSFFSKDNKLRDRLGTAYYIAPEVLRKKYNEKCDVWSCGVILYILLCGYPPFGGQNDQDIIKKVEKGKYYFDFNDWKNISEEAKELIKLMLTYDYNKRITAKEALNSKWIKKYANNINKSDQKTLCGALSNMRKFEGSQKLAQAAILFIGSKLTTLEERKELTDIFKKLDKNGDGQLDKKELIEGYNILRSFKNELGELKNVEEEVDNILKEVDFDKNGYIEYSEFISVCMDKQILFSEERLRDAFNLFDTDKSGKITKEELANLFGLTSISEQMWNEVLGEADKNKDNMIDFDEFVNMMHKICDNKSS
# [2] = molecular target: Plasmodium falciparum protein kinase 6 (PK6, PF3D7_1337100) (UniProt Q8IDW1); assay: PfPK6 kinase inhibitors, biochemical, TCAMS library (AID 1159586; call rule not given here); details: recombinant PfPK6, Kinase-Glo ATP depletion luminescence
# Plasmodium falciparum protein kinase 6 (PK6, PF3D7_1337100), sequence (Q8IDW1 1-305): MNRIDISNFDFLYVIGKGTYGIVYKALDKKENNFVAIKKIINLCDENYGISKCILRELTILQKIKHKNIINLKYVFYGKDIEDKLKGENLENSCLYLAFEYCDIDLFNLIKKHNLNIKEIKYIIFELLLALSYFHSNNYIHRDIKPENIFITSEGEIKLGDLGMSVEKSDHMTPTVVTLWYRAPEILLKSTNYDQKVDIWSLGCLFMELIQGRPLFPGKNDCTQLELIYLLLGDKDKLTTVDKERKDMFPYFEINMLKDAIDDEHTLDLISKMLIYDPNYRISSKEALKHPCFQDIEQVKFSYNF
# [3] = molecular target: Protein kinase 7 (PK7), Plasmodium falciparum 3D7 (PF3D7_0213400) (UniProt Q7YTF7); assay: inhibition of Plasmodium PK7 catalytic activity – biochemical, TCAMS antimalarial set, Kinase-Glo luminescence (AID 1159587; call rule not given here); details: recombinant PfPK7, Kinase-Glo ATP depletion luminescence
# Protein kinase 7 (PK7), Plasmodium falciparum 3D7 (PF3D7_0213400), sequence (Q7YTF7 1-343): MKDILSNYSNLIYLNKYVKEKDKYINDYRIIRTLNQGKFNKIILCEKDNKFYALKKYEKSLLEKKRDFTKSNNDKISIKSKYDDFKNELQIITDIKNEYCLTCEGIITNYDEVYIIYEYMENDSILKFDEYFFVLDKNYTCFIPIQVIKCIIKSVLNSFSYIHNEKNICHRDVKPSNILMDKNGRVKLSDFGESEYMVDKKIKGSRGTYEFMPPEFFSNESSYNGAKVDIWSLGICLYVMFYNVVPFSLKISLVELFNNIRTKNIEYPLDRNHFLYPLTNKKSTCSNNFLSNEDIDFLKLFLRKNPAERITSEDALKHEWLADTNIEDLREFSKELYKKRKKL
# [4] = molecular target: Calcium-dependent protein kinase 4 (Plasmodium falciparum (isolate 3D7)) (UniProt Q8IBS5); assay: PfCDPK4 kinase inhibitors, biochemical, TCAMS library (AID 1159588; cut-off not given, nearly all actives have IC50 up to about 0.91 µM); details: recombinant PfCDPK4, Kinase-Glo ATP depletion luminescence
# Calcium-dependent protein kinase 4 (Plasmodium falciparum (isolate 3D7)), sequence (Q8IBS5 whole entry, looked up): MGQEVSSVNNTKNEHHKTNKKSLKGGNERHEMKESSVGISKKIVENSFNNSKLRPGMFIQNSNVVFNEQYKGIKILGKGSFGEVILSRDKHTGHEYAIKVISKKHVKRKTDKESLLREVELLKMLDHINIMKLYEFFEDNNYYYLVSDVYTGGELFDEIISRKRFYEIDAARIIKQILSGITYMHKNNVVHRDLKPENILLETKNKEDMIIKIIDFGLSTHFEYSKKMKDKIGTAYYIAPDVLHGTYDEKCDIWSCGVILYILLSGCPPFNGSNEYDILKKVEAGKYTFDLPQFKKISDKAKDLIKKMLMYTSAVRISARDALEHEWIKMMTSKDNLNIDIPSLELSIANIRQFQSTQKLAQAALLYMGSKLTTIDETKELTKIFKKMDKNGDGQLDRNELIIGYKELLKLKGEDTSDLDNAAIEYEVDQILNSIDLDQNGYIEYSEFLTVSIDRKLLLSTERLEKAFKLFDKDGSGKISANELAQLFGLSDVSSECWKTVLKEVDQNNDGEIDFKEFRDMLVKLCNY
# [5] = molecular target: 6-phosphogluconate dehydrogenase, decarboxylating (Homo sapiens) (UniProt P52209); assay: 6PGD enzyme inhibitors, primary screen, biochemical, human, recombinant enzyme, NADPH absorbance (AID 1159550;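 active = at least 20% inhibition of 6-phosphogluconate dehydrogenase activity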); details: recombinant 6PGD, NADPH absorbance 341 nm; at 10 µM; stronger effect = higher value
# 6-phosphogluconate dehydrogenase, decarboxylating (Homo sapiens), sequence (P52209 whole entry, looked up): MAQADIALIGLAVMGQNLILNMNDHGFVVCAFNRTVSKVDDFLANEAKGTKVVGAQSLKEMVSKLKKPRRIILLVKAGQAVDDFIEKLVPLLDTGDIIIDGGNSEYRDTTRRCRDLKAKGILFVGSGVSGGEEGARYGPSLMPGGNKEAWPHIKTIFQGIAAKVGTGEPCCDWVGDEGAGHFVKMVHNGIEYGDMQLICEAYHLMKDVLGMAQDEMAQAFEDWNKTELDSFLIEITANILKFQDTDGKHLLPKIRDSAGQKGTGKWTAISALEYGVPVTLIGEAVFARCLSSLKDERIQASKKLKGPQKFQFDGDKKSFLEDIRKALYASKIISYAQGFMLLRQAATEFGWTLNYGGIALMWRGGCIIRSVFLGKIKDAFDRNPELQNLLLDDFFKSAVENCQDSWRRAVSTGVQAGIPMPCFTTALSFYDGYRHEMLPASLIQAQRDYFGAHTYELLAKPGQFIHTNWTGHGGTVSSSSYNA
# [6] = LFS_MB_P medulloblastoma growth inhibition, cell-based, chromothripsis tumors, cisplatin or BGB combos (AID 1671449); details: LFS_MB_P medulloblastoma cells;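 note: cells exposed for 96 hours; 0% = vehicle DMSO and 100% = killing by high DMSO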
# [7] = HDN33 neuroblastoma growth inhibition, cell-based, chromothripsis tumors, cisplatin or BGB combos (AID 1671450); details: HDN33 neuroblastoma cells, stronger effect = higher value;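 note: cells exposed to compound for four days; 0% = vehicle DMSO and 100% = cell killing by high DMSO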
# [8] = ICB984 medulloblastoma cell growth inhibition, synergistic combos for chromothripsis tumors, cisplatin or BGB combos (AID 1671451; call rule not given here;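 note: cells exposed for 96 hours before readout; 0% = vehicle DMSO and 100% = killing by high DMSO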); details: ICB984 medulloblastoma cells, drug combinations, stronger effect = higher value
# [9] = LFS_MB_1R medulloblastoma cell growth inhibition, synergistic combos for chromothripsis tumors, cisplatin or BGB combos (AID 1671452); details: LFS_MB_1R medulloblastoma cells, stronger effect = higher value;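 note: cells exposed for 96 hours before readout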
# [10] = HTB85 osteosarcoma cell growth inhibition, synergistic combos for chromothripsis tumors, BGB or cisplatin IC20 combos (AID 1671453); details: HTB85 osteosarcoma cells, drug combinations, stronger effect = higher value;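 note: cells exposed for 96 hours before readout; 0% = vehicle DMSO and 100% = high DMSO killing control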
# [11] = CRL2098 osteosarcoma cell growth inhibition, synergistic combos for chromothripsis tumors, BGB or cisplatin IC20 combos (AID 1671454); details: CRL2098 osteosarcoma cells, drug combinations, stronger effect = higher value;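 note: cells exposed for 96 h before readout; 0% = vehicle DMSO and 100% = killing by high DMSO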
# [12] = HD-MB03 medulloblastoma cell growth inhibition, synergistic combos for chromothripsis tumors, BGB or cisplatin IC20 combos (AID 1671455; in the data active = inhibition above about 83%;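 note: 0% = vehicle DMSO and 100% = high DMSO as cytotoxic control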); details: HD-MB03 medulloblastoma cells, stronger effect = higher value
# [13] = UWB1.289 ovarian carcinoma cell growth inhibition, synergistic combos for chromothripsis tumors, BGB or cisplatin combos (AID 1671456); details: UWB1.289 ovarian carcinoma cells, stronger effect = higher value;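 note: cells exposed to compound for four days; 0% = vehicle DMSO and 100% = killing by high DMSO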
# [14] = LFS_MB_2R medulloblastoma cell growth inhibition, synergistic combos for chromothripsis tumors, cisplatin combos (AID 1671457); details: LFS_MB_2R medulloblastoma cells, stronger effect = higher value;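 note: cells exposed to compound for four days before readout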
# [15] = MDA-MB-436 breast carcinoma cell growth inhibition, synergistic combos for chromothripsis tumors, BGB or cisplatin combos (AID 1671458; call rule not given here;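 note: cells exposed for 96 hours; 0% = vehicle DMSO and 100% = killing by high DMSO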); details: MDA-MB-436 breast carcinoma growth inhibition, drug combinations, stronger effect = higher value
# [16] = UWB1.289_BRCA1 ovarian cancer growth, cell-based, BGB or cisplatin combinations (AID 1671459); details: UWB1.289 BRCA1 ovarian carcinoma, drug combinations, stronger effect = higher value
# [17] = human astrocyte viability loss, single and combined drugs, cytotoxicity control for chromothriptic childhood tumor combination screen, cell-based, BGB or cisplatin IC20 combos (AID 1671460); details: Human astrocytes, drug combinations, stronger effect = higher value;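 note: cells exposed to compounds for 96 hours before viability readout; 0% = vehicle and 100% = killing control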
# [18] = growth inhibition of BT084 medulloblastoma cells, cell-based, ICGC_MB145, cisplatin and BGB IC40 combos (AID 1671461); details: drug combinations, stronger effect = higher value;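 note: cells exposed to drugs for 96 hours; 0% = vehicle DMSO and 100% = high DMSO full killing control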
# [19] = growth inhibition of RCMB18 medulloblastoma cells, cell-based, cisplatin and BGB IC40 combos (AID 1671462); details: stronger effect = higher value;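 note: cells exposed to compound for four days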
# [20] = growth inhibition of CRL1545 osteosarcoma cells, cell-based, cisplatin and BGB IC20 combos (AID 1671464); details: stronger effect = higher value;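 note: cells exposed to compound for 96 hours before readout; 0% = vehicle DMSO and 100% = high DMSO killing control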
# [21] = measured here: combination with BGB IC40, at 0.05 µM
# [22] = measured here: with BGB IC20 combination, at 0.5 µM
# [23] = measured here: with cisplatin IC20 combination, at 0.5 µM
# [24] = measured here: combination with cisplatin, at 0.5 µM
# [25] = measured here: combination with cisplatin, at 5 µM
structure (smiles),measurement,setting,value
Cc1cc(C)c2c(c1)/C(=N/O)CCN2,outcome,[1],inactive
same,outcome,[2],inactive
same,outcome,[3],inactive
same,outcome,[4],inactive
CC1(C(=O)O)CCC2(C)CCC3(C)C(=CC(=O)C4C5(C)CCC(OC(=O)CCC(=O)O)C(C)(C)C5CCC43C)C2C1 (stereo not drawn),inhibition,[5],6.14% (inactive)
same,inhibition,"[6]; at 0.5 µM, stronger effect = higher value",-21.3% (inactive)
same,inhibition,"[6]; measured here: combination with BGB IC20, at 0.005 µM",-7.44%
same,inhibition,"[6]; measured here: combination with BGB IC40, at 0.005 µM",-24.5%
same,inhibition,[6]; [21],-6.64%
same,inhibition,"[6]; measured here: combination with cisplatin, at 0.5 µM, stronger effect = higher value",-25.4%
same,inhibition,"[6]; measured here: combination with cisplatin, at 5 µM, stronger effect = higher value",6.61%
same,inhibition,"[7]; BGB combo, at 5 µM",-10.4%
same,inhibition,[7]; at 0.5 µM,-10.5% (inactive)
same,inhibition,"[7]; cisplatin combo, at 5 µM",-11.2%
same,inhibition,[7]; [22],-1.57%
same,inhibition,[7]; [23],-3.76%
same,inhibition,"[7]; single agent, at 5 µM",0.047%
same,inhibition,"[8]; BGB IC20 combo, at 0.005 µM",-6.54%
same,inhibition,"[8]; BGB IC40 combo, at 0.005 µM",-25.3%
same,inhibition,"[8]; BGB IC40 combo, at 0.05 µM",3.64%
same,inhibition,[8]; at 0.5 µM,-16.5% (inactive)
same,inhibition,"[8]; cisplatin combo, at 0.05 µM",3.64%
same,inhibition,"[8]; cisplatin combo, at 0.5 µM",-24%
same,inhibition,"[8]; cisplatin combo, at 5 µM",-37.6%
same,inhibition,"[8]; measured here: 5 uM single agent, at 5 µM",-21.7%
same,inhibition,[9]; at 0.5 µM,-0.8% (inactive)
same,inhibition,[9]; [21],-15.6%
same,inhibition,[9]; [24],21.2%
same,inhibition,[9]; [25],-0.5%
same,inhibition,[10]; at 0.5 µM,-18% (inactive)
same,inhibition,"[10]; measured here: with BGB IC20, at 0.5 µM",-38.9%
same,inhibition,"[10]; measured here: with BGB IC20, at 5 µM",-13.2%
same,inhibition,"[10]; measured here: with cisplatin IC20, at 0.5 µM",-4%
same,inhibition,"[10]; measured here: with cisplatin IC20, at 5 µM",-11%
same,inhibition,"[10]; single agent, at 5 µM",-22.6%
same,inhibition,[11]; at 0.5 µM,-75% (inactive)
same,inhibition,"[11]; measured here: combination with BGB at IC20, at 0.5 µM",-54.3%
same,inhibition,"[11]; measured here: combination with cisplatin at IC20, at 0.5 µM",-113%
same,inhibition,[12]; at 0.5 µM,0.23% (inactive)
same,inhibition,"[12]; measured here: combo with BGB at IC20, at 0.5 µM",-6.04%
same,inhibition,"[12]; measured here: combo with cisplatin at IC20, at 0.5 µM",5.01%
same,inhibition,[13]; at 0.5 µM,-3.45% (inactive)
same,inhibition,"[13]; measured here: inhibition with BGB combination, at 0.05 µM",-24.1%
same,inhibition,"[13]; measured here: inhibition with cisplatin combination, at 0.05 µM",-15.6%
same,inhibition,[14]; at 0.5 µM,-24.3% (inactive)
same,inhibition,[14]; [24],-26.3%
same,inhibition,[14]; [25],-19.2%
same,inhibition,[15]; at 0.5 µM,-23.5% (inactive)
same,inhibition,"[15]; measured here: BGB combination, at 0.5 µM",-21%
same,inhibition,"[15]; measured here: BGB combination, at 5 µM",-30.2%
same,inhibition,"[15]; measured here: cisplatin combination, at 0.5 µM",-40.5%
same,inhibition,"[15]; measured here: cisplatin combination, at 5 µM",-24%
same,inhibition,"[16]; BGB combination, concentration series, at 5 µM",-13.7%
same,inhibition,[16]; at 0.5 µM,-12.8% (inactive)
same,inhibition,"[16]; cisplatin combination, concentration series, at 5 µM",3.23%
same,inhibition,[17]; at 0.5 µM,-10.9% (inactive)
same,inhibition,"[17]; measured here: combo with BGB IC20, at 0.5 µM",-14.8%
same,inhibition,"[17]; measured here: combo with cisplatin IC20, at 0.5 µM",-13.4%
same,inhibition,[18]; at 0.5 µM,-17.1% (inactive)
same,inhibition,"[18]; cisplatin combination, at 0.5 µM",5.31%
same,inhibition,"[18]; cisplatin combination, at 5 µM",-38.2%
same,inhibition,"[18]; measured here: BGB IC40 combination 0.05 uM, at 0.05 µM",-1.75%
same,inhibition,"[18]; single agent, at 5 µM",-40.2%
same,inhibition,[19]; at 0.5 µM,-19.6% (inactive)
same,inhibition,"[19]; cisplatin combo, at 5 µM",13.2%
same,inhibition,"[19]; measured here: BGB IC40 combination, at 0.05 µM",-21.9%
same,inhibition,[19]; [24],-3.15%
same,inhibition,"[19]; single agent, at 5 µM",-16.1%
same,inhibition,[20]; at 0.5 µM,-42.7% (inactive)
same,inhibition,[20]; [22],-46.3%
same,inhibition,[20]; [23],-40.9%
same,inhibition,"[20]; single agent, at 0.05 µM",5.52%
same,inhibition,"[20]; single agent, at 5 µM",7.12%
